Experimental data published in PubChem BioAssay (NCATS).
Records with an inconclusive call do not appear. Calls of active or inactive are those of the source. Unless noted, calls follow the shape of the dose curve; as a rule, active = well fitted curve in the direction sought with a large enough effect; inconclusive = small, poorly fitted or top-dose-only effect, or another doubt; inactive = no such curve, though single readings can be large; an effect the other way counts as inactive or inconclusive.

Assays:
[1] = Viability counterscreen for antagonist of constitutive androstane receptor (CAR) against the NCATS DSHEA and TCM libraries (AID 1794837);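 also: compound exposure lasted 24 h before viability reading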
Outline: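 Cell viability, CellTiter-Fluor, Ex/Em 405/540 nm, 1 h at 37C. HepG2-CYP2B6-hCAR, 2,500 cells/well; cpds + CITCO 48 uM final (antagonist mode), 24 h, 37C/5% CO2.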

[2] = Viability counterscreen for agonist of constitutive androstane receptor (CAR) against the NCATS DSHEA and TCM libraries (AID 1794838)
Outline: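 Viability by CellTiter-Fluor fluorescence, 405/540 nm, after 1 h at 37C. HepG2-CYP2B6-hCAR cells were exposed 24 h to test substances in presence of 0.75 uM PK11195 (final).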

[3] = target: Nuclear receptor subfamily 1 group I member 3 (Homo sapiens) (UniProt Q14994); test: Primary qHTS for agonist of constitutive androstane receptor (CAR) against the NCATS DSHEA and TCM libraries (AID 1794839);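 also: HepG2 cells expressing human CAR with a CYP2B6 reporter plus PK11195 antagonist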
Outline: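 Luminescence from ONE-Glo luciferase was the agonist read-out in HepG2-CYP2B6-hCAR cells exposed 24 h to test substances. Wells also held the CAR antagonist PK11195 at 0.75 µM final. Viability was by CellTiter-Fluor fluorescence.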

[4] = HepG2 viability counterscreen (readout 2: ATP content) against the NCATS DSHEA and TCM libraries (AID 1794840)
Outline: (§1)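 1,000 HepG2 cells/well, 4 h attach; compounds ~24 h, 37C/5% CO2. Readout 1: GF-AFC 25 uM final, 30 min, fluorescence 380/510 nm. Readout 2: CellTiter-Glo, 30 min RT, luminescence.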

[5] = HepG2 viability counterscreen (readout 1: protease activity) against the NCATS DSHEA and TCM libraries (AID 1794841);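 also: cells exposed to compounds for about 24 h before the protease read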
Outline: as §1

[6] = target: Glutathione peroxidase 1 (Homo sapiens) (UniProt P07203); test: Primary qHTS Assay for Inhibitors of Recombinant Selenoprotein Glutathione Peroxidase 1 (GPX1) (AID 1845191); also: nearly all actives have a fitted effect of over 65% in size
Outline: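 GR-coupled assay: compounds preincubated 30 min at room temperature with GPX1, then reaction started with CHP; final 10 nM GPX1, 1 mM GSH, 0.5 mM CHP, 0.5 mM NADPH, 100 nM GR, 0.01% BSA, pH 7.5 Tris buffer. NADPH fluorescence (340/450 nm) read at 0 and 15 min.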

[7] = target: Phospholipid hydroperoxide glutathione peroxidase GPX4 (Homo sapiens) (UniProt P36969); test: Primary qHTS Assay for Inhibitors of Recombinant Selenoprotein Glutathione Peroxidase 4 (GPX4) (AID 1845192); also: nearly all actives have a fitted effect of over 65% in size
Outline: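 GR-coupled assay: recombinant GPX4 preincubated 30 min with compound at room temperature; final 200 nM GPX4, 1 mM GSH, 0.5 mM cumene hydroperoxide, 0.5 mM NADPH, 100 nM GR, 0.01% BSA, pH 7.5 Tris. NADPH fluorescence (340/450 nm) read at 0 and 15 min.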

[8] = target: Metallo-beta-lactamase type 2 (Klebsiella pneumoniae) (UniProt C7C422); test: qHTS to identify inhibitors of the New Delhi Metallo-beta-lactamase (NDM): assay validation screen against the NCATS LOPAC Collection (AID 1794843)
Outline: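 Absorbance at 485 nm from nitrocefin turnover (50 uM solution added), read at plateau, gives the read-out. Compounds in DMSO were incubated first with 2 nM final NDM-1 in pH 7.0 HEPES buffer containing 1 uM ZnSO4 and 0.01% Tween20.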

[9] = NCATS anti-infectives library activity on the primary C. elegans qHTS viability assay (AID 1745855; calls by dose curve); conditions: C. elegans worm area imaging, day 7; at 41.8 µM (top of the series)
Outline: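 Viability read-out is GFP fluorescence of PE254-GFP-FLuc C. elegans, measured by laser cytometry (488 nm) at day 0, 3 and 7. Ten L1 worms per well were incubated 7 days at 21 °C with compounds and bacterial capsules in S medium.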

[10] = target: Luciferin 4-monooxygenase (Photinus pyralis) (UniProt P08659); test: Primary firefly luciferase (FLuc) qHTS assay for identification of artifact compounds. (AID 1845220); conditions: outcome: dose series up to 54.1 µM unless noted; also: nearly all actives have a fitted effect of over 60% in size
Outline: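 Titrated compounds were incubated 15 min at RT, protected from light, with luciferin and ATP at 10 uM; reaction started with 10 nM FLuc, luminescence imaged at 5 min, and concentration-response fitted by Hill equation.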

Measured: Potency

Nuclear receptor subfamily 1 group I member 3 (Homo sapiens), sequence (Q14994 whole entry, looked up): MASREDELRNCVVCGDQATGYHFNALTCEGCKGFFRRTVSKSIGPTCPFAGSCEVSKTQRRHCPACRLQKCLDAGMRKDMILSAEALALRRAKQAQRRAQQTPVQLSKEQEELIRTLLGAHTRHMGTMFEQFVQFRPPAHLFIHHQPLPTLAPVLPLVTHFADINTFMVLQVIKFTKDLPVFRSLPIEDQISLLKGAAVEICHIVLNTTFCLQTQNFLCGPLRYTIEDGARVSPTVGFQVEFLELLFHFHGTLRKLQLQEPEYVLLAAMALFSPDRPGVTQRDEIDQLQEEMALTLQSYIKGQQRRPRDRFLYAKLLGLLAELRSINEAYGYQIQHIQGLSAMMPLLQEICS
Metallo-beta-lactamase type 2 (Klebsiella pneumoniae), sequence (C7C422 whole entry, looked up): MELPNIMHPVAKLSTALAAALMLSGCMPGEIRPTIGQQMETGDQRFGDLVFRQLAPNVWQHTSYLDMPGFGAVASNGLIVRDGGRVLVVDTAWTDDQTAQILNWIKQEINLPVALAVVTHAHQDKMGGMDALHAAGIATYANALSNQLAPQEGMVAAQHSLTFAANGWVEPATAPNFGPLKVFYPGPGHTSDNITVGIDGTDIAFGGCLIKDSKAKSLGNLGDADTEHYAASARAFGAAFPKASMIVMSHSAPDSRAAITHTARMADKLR
Glutathione peroxidase 1 (Homo sapiens), sequence (P07203 whole entry, looked up): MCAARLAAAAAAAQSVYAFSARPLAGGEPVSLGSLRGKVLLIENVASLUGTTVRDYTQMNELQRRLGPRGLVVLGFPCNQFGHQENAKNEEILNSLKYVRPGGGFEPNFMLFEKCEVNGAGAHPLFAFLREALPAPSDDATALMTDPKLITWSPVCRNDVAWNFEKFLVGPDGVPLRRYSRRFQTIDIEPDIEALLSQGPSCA
Phospholipid hydroperoxide glutathione peroxidase GPX4 (Homo sapiens), sequence (P36969 whole entry, looked up): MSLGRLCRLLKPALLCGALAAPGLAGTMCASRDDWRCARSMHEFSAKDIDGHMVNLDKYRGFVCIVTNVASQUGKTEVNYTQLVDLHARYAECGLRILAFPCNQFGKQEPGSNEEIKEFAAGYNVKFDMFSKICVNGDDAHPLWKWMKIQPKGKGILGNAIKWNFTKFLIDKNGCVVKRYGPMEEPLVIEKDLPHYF

O=C1O[C@H]([C@@H](O)CO)C(O)=C1O
inactive: [1] | [2] | [3] | [4] | [5] | [6] | [7]

CCN(CC)C(C)CN1c2ccccc2Sc2ccccc21 (stereo unspecified)
inactive: [8] | [6] | [7]

Nc1cc(=O)[nH]c(N)n1
inactive: [8] | [6] | [7]

CSc1ccc2c(c1)N(CCC1CCCCN1C)c1ccccc1S2 (stereo unspecified)
inactive: [8] | [6] | [7]

CC(CN1c2ccccc2Sc2ccccc21)N(C)C (stereo unspecified)
inactive: [8] | [6] | [7]

CCN(CC)CCNC(=O)c1c(C)[nH]c(/C=C2\C(=O)Nc3ccc(F)cc32)c1C
inactive: [8] | [6] | [7]

Cc1c(O)cccc1C(=O)N[C@@H](CSc1ccccc1)[C@H](O)CN1C[C@H]2CCCC[C@H]2C[C@H]1C(=O)NC(C)(C)C
inactive: [8] | [6] | [7]

CC12CCC(CC1)C(C)(C)O2
inactive: [4] | [6] | [7]

CCCCN(CCCC)CC(O)c1cc(Cl)cc2c1-c1ccc(Cl)cc1/C2=C/c1ccc(Cl)cc1 (stereo unspecified)
inactive: [8] | [6] | [7]

NC(N)=NCCC[C@H](N)C(=O)O
inactive: [4] | [5] | [8] | [6] | [7]

CNCCCC1c2ccccc2C=Cc2ccccc21
inactive: [8] | [6] | [7]

CSc1ccc2c(c1)C(N1CCN(C)CC1)Cc1ccccc1S2 (stereo unspecified)
inactive: [8] | [6] | [7]

CCCCc1ncc(/C=C(\Cc2cccs2)C(=O)O)n1Cc1ccc(C(=O)O)cc1
inactive: [9] | [8] | [6] | [7] | [10]

CC(=O)c1ccc2c(c1)N(CCCN(C)C)c1ccccc1S2
inactive: [8] | [6] | [7]

CC1=C(/C=C/C(C)=C/C=C/C(C)=C/C(=O)O)C(C)(C)CCC1
inactive: [8] | [6] | [7]

CC(CN(C)C)CN1c2ccccc2CCc2ccccc21 (stereo unspecified)
inactive: [8] | [6] | [7]

CN(C)CC[C@@H](c1ccc(Cl)cc1)c1ccccn1
inactive: [8] | [6] | [7]

CNCC(O)c1ccc(O)c(O)c1 (stereo unspecified)
inactive: [8] | [6] | [7]

CC1=C(C/C=C(\C)CCC[C@H](C)CCC[C@H](C)CCCC(C)C)C(=O)c2ccccc2C1=O
inactive: [1] | [2] | [3] | [4] | [5] | [7]

COCCOC(=O)C1=C(C)NC(C)=C(C(=O)OC/C=C/c2ccccc2)C1c1cccc([N+](=O)[O-])c1 (stereo unspecified)
inactive: [8] | [6] | [7]

CCCn1cnc2c1c(=O)n(CCCCC(C)=O)c(=O)n2C
inactive: [8] | [6] | [7]

N=c1c[n+](N2CCOCC2)[n-]o1
inactive: [8] | [6] | [7]

O=C(O)c1ccccc1O
inactive: [1] | [2] | [3] | [4] | [5]

OCCN1CCN(CCCN2c3ccccc3Sc3ccc(Cl)cc32)CC1
inactive: [8] | [6] | [7]

CCOc1nc2cccc(C(=O)O)c2n1Cc1ccc(-c2ccccc2-c2nn[nH]n2)cc1
inactive: [9] | [6] | [7] | [10]

CC(=O)OCC(=O)[C@@]1(O)CC[C@H]2[C@@H]3CCC4=CC(=O)CC[C@]4(C)[C@H]3C(=O)C[C@@]21C
inactive: [8] | [6] | [7]

C=Cc1c(C)c2cc3[nH]c(cc4nc(cc5nc(cc1[nH]2)C(C)=C5CCC(=O)O)C(CCC(=O)O)=C4C)c(C)c3C=C
inactive: [8] | [6] | [7]

C[C@]12C[C@H](O)[C@H]3[C@@H](CCC4=CC(=O)CC[C@@]43C)[C@@H]1CC[C@@H]2C(=O)CO
inactive: [8] | [6] | [7]

CC[C@H]1CN2CCc3cc(OC)c(OC)cc3[C@@H]2C[C@@H]1C[C@H]1NCCc2cc(OC)c(OC)cc21
inactive: [9] | [8] | [6] | [7]

NC1[C@H]2CN(c3nc4c(cc3F)c(=O)c(C(=O)O)cn4-c3ccc(F)cc3F)C[C@@H]12 (stereo partly specified)
inactive: [8] | [6] | [7]

NC(=O)c1ncn([C@@H]2O[C@H](CO)[C@@H](O)[C@H]2O)n1
inactive: [8] | [6] | [7]

CN(C)CCCN1c2ccccc2Sc2ccc(Cl)cc21
inactive: [8] | [6] | [7]

CN1CCC[C@@H]1Cc1c[nH]c2ccc(CCS(=O)(=O)c3ccccc3)cc12
inactive: [8] | [6] | [7] | [10]

C[C@]12CC[C@@H]3c4ccc(O)cc4CC[C@H]3[C@@H]1CCC2=O
inactive: [8] | [6] | [7]

C[C@H](NC(CCc1ccccc1)C(=O)O)C(=O)N1CCC[C@H]1C(=O)O (stereo partly specified)
inactive: [8] | [6] | [7]
